According to PubChem BioAssay (NCATS):
Where “and” joins values, the source holds several entries; their conditions need not be identical. Identical values can stand only once. Inconclusive results are not listed. Where a structure was tested more than once in an assay, its records may differ in their call. Calls of active or inactive are those of the source. Unless noted, calls follow the shape of the full dose curve.

How the values were obtained:
[1] = Primary qHTS for Huh7 cytotoxicity: counterscreen for inhibitors of MERS-S pseudotyped particle cell entry (AID 1479147); conditions: outcome: dose series up to 57.1 µM unless noted
[2] = Primary qHTS for inhibitors of MERS-S pseudo-typed particle cell entry (AID 1479149); conditions: outcome: dose series up to 57.1 µM unless noted; also: nearly all actives have a fitted effect of over 60% in size
[3] = Primary qHTS for Vero E6 cytotoxicity: counterscreen for inhibitors of SARS-S pseudo-typed particle cell entry (AID 1479150); conditions: outcome: dose series up to 57.1 µM unless noted
[4] = Cytotoxicity counterscreen for inhibitors of SARS-CoV-2 cell entry (AID 1645845); conditions: outcome: dose series up to 57.1 µM unless noted; also: nearly all actives have a fitted effect of over 50% in size
Outline: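 Expi293F/hACE2 cells seeded overnight; cpd pin-transferred in DMSO, 1 h preincubation, + media, 48 h 37 C 5% CO2; ATPLite 1step luminescence; normalized to cells and no cells.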

[5] = Primary qHTS to identify inhibitors of SARS-CoV-2 cell entry (AID 1645846); conditions: SARS-CoV-2 pseudovirus cell entry assay, luminescence; activity change, negative = inhibition: at 57.1 µM (top of the series) unless noted; also: nearly all actives have a fitted effect of over 45% in size
Outline: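 HEK293-ACE2 (Expi293F, stable hACE2), 1500 cells/well, o/n 37C; cpd 23 nL pin, 1 h; MLV-PP w/ SARS-CoV-2-S (Wuhan-Hu-1, Δ19 C-term); 48 h 37C; Bright-Glo luminescence; normalized vs S-PP and bald PP.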

[6] = target: Glutathione peroxidase 1 (Homo sapiens) (UniProt P07203); test: Primary qHTS Assay for Inhibitors of Recombinant Selenoprotein Glutathione Peroxidase 1 (GPX1) (AID 1845191; active = well fitted curve in the direction sought with a large enough effect; an effect the other way counts as inactive or inconclusive; also: % is scaled to controls: 0 for no effect and ±100 for the full control effect; nearly all actives have a fitted effect of over 65% in size)
Outline: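 Recombinant GPX1 (10 nM final) was preincubated with compound for 30 min at room temperature, then reacted with 1 mM GSH, 0.5 mM CHP, 0.5 mM NADPH and 100 nM glutathione reductase; NADPH fluorescence (340/450 nm) was read at 0 and 15 min.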

[7] = target: Phospholipid hydroperoxide glutathione peroxidase GPX4 (Homo sapiens) (UniProt P36969); test: Primary qHTS Assay for Inhibitors of Recombinant Selenoprotein Glutathione Peroxidase 4 (GPX4) (AID 1845192; active = well fitted curve in the direction sought with a large enough effect; an effect the other way counts as inactive or inconclusive; also: nearly all actives have a fitted effect of over 65% in size)
Outline: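 GR-coupled readout: 100 nM GR, 1 mM GSH, 0.5 mM NADPH; NADPH fluorescence (ex 340/em 450 nm) read at t=0 and after 15 min RT. GPX4 200 nM, preincubated 30 min with compound; substrate 0.5 mM CHP.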

[8] = target: Androgen receptor (Homo sapiens) (UniProt P10275); test: qHTS assay for small molecule agonists of androgen receptor signaling (AID 588515; active = well fitted curve in the direction sought with a large enough effect in the signal ratio, with a control signal flat; the % refers to the signal ratio; also: % is scaled to controls: 0 for no effect and ±100 for the full control effect); conditions: AR-UAS-bla HEK293, beta-lactamase ratio, agonist 16 h; stronger effect = higher value
Outline: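 EC50 and efficacy came from Hill fits of titrations (up to 92 uM) normalized to 30 nM R1881 as 100% and DMSO as 0%. Compound exposure was 16 h at 37 C on AR-UAS-bla HEK293 cells, with a 405/460/530 nm CCF4 fluorescence read.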

[9] = target: Androgen receptor (Homo sapiens) (UniProt P10275); test: qHTS assay for small molecule antagonists of androgen receptor signaling (AID 588516; active = well fitted curve in the direction sought with a large enough effect in the signal ratio, with a control signal flat, not every such curve was filed as active; the % refers to the signal ratio; also: potency is read from the fitted curve at half-maximal effect)
Outline: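 HEK293 AR-UAS-bla cells, 10% dialyzed FBS medium; cpd titration + R1881 10 nM final, 16 h 37 C; CCF4 2 h RT; FRET ratio; IC50/efficacy via Hill fit.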

[10] = target: Bile acid receptor (Homo sapiens) (UniProt Q96RI1); test: qHTS assay for small molecule antagonists of farnesoid X receptor signaling (AID 588526); also: % is scaled to controls: 0 for no effect and ±100 for the full control effect
Outline: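 Concentration-response titrations were fitted to the Hill equation for half-maximal inhibition and maximal response, with data normalised to 50 uM chenodeoxycholic acid and DMSO control wells. Cells: FXR-UAS-bla HEK293T, dialyzed FBS.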

[11] = target: Bile acid receptor (Homo sapiens) (UniProt Q96RI1); test: qHTS assay for small molecule agonists of farnesoid X receptor signaling (AID 588527); conditions: HEK293T FXR-UAS-bla, beta-lactamase ratio, 16 h; stronger effect = higher value;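 also: 0% = vehicle basal and 100% = reference agonist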
Outline: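 Quantitative HTS used FXR-UAS-bla HEK293T cells with 16 h compound incubation at 37 C. EC50 values came from concentration-response curves normalized to chenodeoxycholic acid.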

[12] = qHTS assay for small molecule antagonists of peroxisome proliferator-activated receptor delta signaling (AID 588535; active = well fitted inhibition curve with a large enough effect in the signal ratio, with a control signal flat, not every such curve was filed as active; the % refers to the signal ratio;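 as to max response: cells co-treated with a PPAR-delta agonist as stimulator during compound exposure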); conditions: HEK293T PPARd-UAS-bla, beta-lactamase FRET ratio, 18 h; 460 nm channel
Outline: (§1)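 Reporter: UAS-bla under PPAR-delta response element, HEK293T host. Medium: 2% charcoal/dextran FBS. Dosing: titration, 18 hrs, 37 C. Detection: CCF4, 2 hrs RT, 405 ex/460 and 530 em.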

[13] = target: Peroxisome proliferator-activated receptor delta (Homo sapiens) (UniProt Q03181); test: as above
Outline: as §1

[14] = target: Peroxisome proliferator-activated receptor gamma (Homo sapiens) (UniProt P37231); test: qHTS assay for small molecule agonists of peroxisome proliferator-activated receptor gamma signaling (AID 588536; active = well fitted curve in the direction sought with a large enough effect in the signal ratio, with a control signal flat, not every such curve was filed as active; the % refers to the signal ratio;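 also: 0% = DMSO basal wells and 100% = rosiglitazone at 2 µM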)
Outline: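 HEK293 UAS-bla reporter line, 1% charcoal/dextran FBS; titration, 16 h, 37 C; CCF4 loading 2 h RT; fluorescence 460/530 nm. Normalized to rosiglitazone 2 uM = 100%, DMSO = 0%.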

[15] = target: Peroxisome proliferator-activated receptor gamma (Homo sapiens) (UniProt P37231); test: qHTS assay for small molecule antagonists of peroxisome proliferator-activated receptor gamma signaling (AID 588537; active = well fitted inhibition curve with a large enough effect in the signal ratio, with a control signal flat, not every such curve was filed as active; the % refers to the signal ratio;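 also: reporter cells co-stimulated with 50 nM rosiglitazone agonist during compound treatment; % of control where 0% means no effect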)
Outline: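 We seeded GeneBLAzer HEK293 reporter cells at 3000 per well, allowed 6-6.5 h attachment at 37 C, then co-treated with test compound titrations and 50 nM rosiglitazone overnight (16 h). Inhibition was quantified from 460/530 nm emission ratios.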

[16] = target: Vitamin D3 receptor (Homo sapiens) (UniProt P11473); test: qHTS assay for small molecule antagonists of vitamin D receptor signaling (AID 588541);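 also: receptor activated by calcitriol during compound treatment; % is scaled to controls: 0 for no effect and ±100 for the full control effect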
Outline: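 VDR-UAS-bla HEK293T cells (2000/well, 2% charcoal-stripped FBS) were treated with titrated compounds plus 1-alpha,25-dihydroxyvitamin D3 (50 nM or 3 nM final) for 16 h at 37 C. CCF4 beta-lactamase fluorescence was read; Hill fits gave IC50.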

[17] = target: Vitamin D3 receptor (Homo sapiens) (UniProt P11473); test: qHTS assay for small molecule agonists of vitamin D receptor signaling (AID 588543);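 also: 0% = DMSO basal and 100% = reference agonist control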
Outline: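 β-lactamase reporter, VDR-UAS-bla HEK293T, agonist mode. Cells plated 5 h at 37 °C, compound titration 16 h at 37 °C, CCF4 dye 2 h RT, ratio 460/530 nm. Hill fit → EC50, efficacy vs 50 nM 1α,25-(OH)2D3.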

[18] = qHTS assay for small molecule antagonists of retinoid X receptor alpha signaling (AID 588546; active = well fitted inhibition curve with a large enough effect in the signal ratio, with a control signal flat, not every such curve was filed as active; the % refers to the signal ratio;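 also: cells stimulated with 9-cis-retinoic acid as agonist; % is scaled to controls: 0 for no effect and ±100 for the full control effect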); conditions: HEK293T RXRa-UAS-bla, beta-lactamase ratio, antagonist mode; measured here: W530 green channel, cytotoxicity proxy
Outline: (§2)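 Beta-lactamase reporter inhibition, read as CCF4 fluorescence ratio (ex 405, em 460/530 nm) after 2 h at RT. HEK293T UAS-bla cells, 2500/well, were stimulated with 9-cis-RA at 500 or 100 nM final alongside test compound for 18 h at 37 C.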

[19] = target: Retinoic acid receptor RXR-alpha (Homo sapiens) (UniProt P19793); test: as above; conditions: HEK293T RXRa-UAS-bla, beta-lactamase ratio, antagonist mode
Outline: as §2

[20] = target: Thyroid hormone receptor beta (Homo sapiens) (UniProt P10828); test: qHTS assay for small molecule antagonists of thyroid hormone receptor beta signaling (AID 588547; active = well fitted inhibition curve with a large enough effect in the signal ratio, with a control signal flat, not every such curve was filed as active; the % refers to the signal ratio); conditions: TR-UAS-bla HEK293, beta-lactamase ratio, antagonist mode, 18 h
Outline: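 TR-UAS-bla GripTite HEK293 cells in 2% charcoal/dextran FBS medium were preincubated 4 h at 37 C, given compound (0.59 nM to 92 uM) plus 0.4 nM T3 (final) for 18 h, then CCF4 for 2 h at RT; Hill fit gave IC50.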

[21] = qHTS assay for small molecule agonists of the antioxidant response element (ARE) signaling pathway (AID 651741; active = well fitted activation curve with a large enough effect in the signal ratio; the % refers to the signal ratio; also: potency is read from the fitted curve at half-maximal effect)
Outline: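 Compounds in DMSO are pinned onto HepG2 ARE-bla cells (2,000/well) that were preincubated 5 h; plates stay 16 h at 37 C, then beta-lactamase activity is detected with LiveBLAzer B/G substrate by fluorescence.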

[22] = qHTS assay for small molecule activators of the p53 signaling pathway (AID 651743; active = well fitted activation curve with a large enough effect in the signal ratio, not every such curve was filed as active; the % refers to the signal ratio; also: % of control where 0% means no effect); conditions: HCT-116 p53RE-bla, beta-lactamase FRET ratio, 16 h; activation: stronger effect = higher value
Outline: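 Cell-based beta-lactamase reporter (p53 response elements, HCT-116 background). After a 5-hour preincubation, cells received compound for 16 hours at 37 C; substrate development ran 2 hours at room temperature.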

[23] = qHTS assay for small molecule activators of the nuclear factor-kappa B (NF-kB) signaling pathway (AID 651749; active = well fitted activation curve with a large enough effect in the signal ratio; the % refers to the signal ratio; also: % of control where 0% means no effect); conditions: NF-kB-bla ME-180 cells, beta-lactamase FRET ratio, 16 h; activation: stronger effect = higher value
Outline: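 Screening used 2,000 ME-180 reporter cells per well exposed to pinned compound (23 nL) or DMSO; after 16 hr at 37C, beta-lactamase expression under NF-kB control was assessed through FRET.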

[24] = qHTS assay for environmental chemicals that activate the Aryl hydrocarbon Receptor (AhR) signaling pathway (AID 651777; active = well fitted curve in the direction sought with a large enough effect; an effect the other way counts as inactive or inconclusive; also: % of control where 0% means no effect; nearly all actives have a fitted effect of over 15% in size); conditions: 1A2-DRE human hepatoma cells, luciferase, 24 h; activation: stronger effect = higher value
Outline: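 Quantitative HTS in stably transfected human liver-derived cells whose luciferase gene sits downstream of the CYP1A2 promoter and dioxin response element. After 24 hr exposure at 37 C, One-Glo luminescence was measured.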

[25] = target: Peroxisome proliferator-activated receptor alpha (Homo sapiens) (UniProt Q07869); test: qHTS assay for small molecule agonists of the peroxisome proliferator-activated receptor alpha (PPARalpha) signaling pathway (AID 651778; active = well fitted curve in the direction sought with a large enough effect; an effect the other way counts as inactive or inconclusive; also: % of control where 0% means no effect); conditions: PathHunter PPARalpha complementation, chemiluminescence, 6 h; stronger effect = higher value
Outline: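 Cells plated at 2,000/well and held overnight at 37 C, 5% CO2, then compound added by pin tool for 6 hr; after PathHunter detection reagent and 60 min at room temperature, chemiluminescence from enzyme complementation was read.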

[26] = qHTS assay for small molecule agonists of the antioxidant response element (ARE) signaling pathway measured by Nrf2-dependant transcriptional activity - cell viability counter screen (AID 720653; active = well fitted curve in the direction sought with a large enough effect in the repeat runs; an effect the other way counts as inactive or inconclusive; also: % is scaled to controls: 0 for no effect and ±100 for the full control effect); conditions: ARE-bla HepG2 viability, CellTiter-Glo ATP luminescence, 16 h; stronger effect = lower value
Outline: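 ARE-bla HepG2 cells (2,000/well) rested 5 hrs at 37C/5% CO2, then exposed to compounds in DMSO for 16 hrs. Viability was read in the same wells as intracellular ATP by luminescence, 30 min at room temperature after reagent addition.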

[27] = qHTS assay for cell viability of HEK293 cells (AID 743288; active = well fitted curve in the direction sought with a large enough effect; an effect the other way counts as inactive or inconclusive; also: % is scaled to controls: 0 for no effect and ±100 for the full control effect; nearly all actives have a fitted effect of over 50% in size); conditions: ATP luminescence (CellTiter-Glo), 18 h; max response: stronger effect = lower value
Outline: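 Environmental chemicals tested in qHTS format against parental HEK293 cells; 18 h treatment, 37 C; read-out ATP luminescence (CellTiter-Glo), 30 min RT development.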

[28] = qHTS assay for cell viability of the p53RE-bla HCT-116 cell line (AID 743292; active = well fitted curve in the direction sought with a large enough effect; an effect the other way counts as inactive or inconclusive; also: % is scaled to controls: 0 for no effect and ±100 for the full control effect; nearly all actives have a fitted effect of over 55% in size)
Outline: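 Viability of compound-treated p53RE-bla HCT-116 cells is taken from ATP-dependent luciferase luminescence. Treatment lasts 16 h at 37 C after a 5 h settling period; detection follows 30 min at room temperature.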

Peroxisome proliferator-activated receptor gamma (Homo sapiens), sequence (P37231 whole entry, looked up): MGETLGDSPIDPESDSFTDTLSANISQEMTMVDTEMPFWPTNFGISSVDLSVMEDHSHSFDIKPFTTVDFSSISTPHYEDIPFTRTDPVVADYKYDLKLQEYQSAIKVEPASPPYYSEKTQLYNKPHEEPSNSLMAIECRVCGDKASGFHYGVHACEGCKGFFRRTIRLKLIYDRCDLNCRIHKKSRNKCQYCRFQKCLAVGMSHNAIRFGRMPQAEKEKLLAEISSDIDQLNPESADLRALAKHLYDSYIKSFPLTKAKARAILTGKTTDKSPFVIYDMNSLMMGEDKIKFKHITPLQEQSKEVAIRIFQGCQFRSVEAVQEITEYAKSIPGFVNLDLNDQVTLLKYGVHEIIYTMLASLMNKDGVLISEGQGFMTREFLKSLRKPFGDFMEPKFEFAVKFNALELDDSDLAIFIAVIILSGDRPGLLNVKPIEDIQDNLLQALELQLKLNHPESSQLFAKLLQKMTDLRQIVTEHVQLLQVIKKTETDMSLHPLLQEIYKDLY
Bile acid receptor (Homo sapiens), sequence (Q96RI1 whole entry, looked up): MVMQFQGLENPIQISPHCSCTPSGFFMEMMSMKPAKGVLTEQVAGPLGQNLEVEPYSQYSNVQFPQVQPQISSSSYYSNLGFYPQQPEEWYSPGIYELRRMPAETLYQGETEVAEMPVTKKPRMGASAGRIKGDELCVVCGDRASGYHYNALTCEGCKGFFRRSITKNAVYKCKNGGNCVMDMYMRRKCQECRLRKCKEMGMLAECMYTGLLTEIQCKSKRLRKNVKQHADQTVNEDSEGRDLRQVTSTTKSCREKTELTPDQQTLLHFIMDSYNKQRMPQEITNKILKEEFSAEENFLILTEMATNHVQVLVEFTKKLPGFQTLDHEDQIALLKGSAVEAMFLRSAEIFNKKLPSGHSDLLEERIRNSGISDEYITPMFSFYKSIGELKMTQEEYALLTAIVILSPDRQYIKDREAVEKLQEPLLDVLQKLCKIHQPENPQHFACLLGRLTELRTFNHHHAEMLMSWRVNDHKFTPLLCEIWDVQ
Androgen receptor (Homo sapiens), sequence (P10275 whole entry, looked up): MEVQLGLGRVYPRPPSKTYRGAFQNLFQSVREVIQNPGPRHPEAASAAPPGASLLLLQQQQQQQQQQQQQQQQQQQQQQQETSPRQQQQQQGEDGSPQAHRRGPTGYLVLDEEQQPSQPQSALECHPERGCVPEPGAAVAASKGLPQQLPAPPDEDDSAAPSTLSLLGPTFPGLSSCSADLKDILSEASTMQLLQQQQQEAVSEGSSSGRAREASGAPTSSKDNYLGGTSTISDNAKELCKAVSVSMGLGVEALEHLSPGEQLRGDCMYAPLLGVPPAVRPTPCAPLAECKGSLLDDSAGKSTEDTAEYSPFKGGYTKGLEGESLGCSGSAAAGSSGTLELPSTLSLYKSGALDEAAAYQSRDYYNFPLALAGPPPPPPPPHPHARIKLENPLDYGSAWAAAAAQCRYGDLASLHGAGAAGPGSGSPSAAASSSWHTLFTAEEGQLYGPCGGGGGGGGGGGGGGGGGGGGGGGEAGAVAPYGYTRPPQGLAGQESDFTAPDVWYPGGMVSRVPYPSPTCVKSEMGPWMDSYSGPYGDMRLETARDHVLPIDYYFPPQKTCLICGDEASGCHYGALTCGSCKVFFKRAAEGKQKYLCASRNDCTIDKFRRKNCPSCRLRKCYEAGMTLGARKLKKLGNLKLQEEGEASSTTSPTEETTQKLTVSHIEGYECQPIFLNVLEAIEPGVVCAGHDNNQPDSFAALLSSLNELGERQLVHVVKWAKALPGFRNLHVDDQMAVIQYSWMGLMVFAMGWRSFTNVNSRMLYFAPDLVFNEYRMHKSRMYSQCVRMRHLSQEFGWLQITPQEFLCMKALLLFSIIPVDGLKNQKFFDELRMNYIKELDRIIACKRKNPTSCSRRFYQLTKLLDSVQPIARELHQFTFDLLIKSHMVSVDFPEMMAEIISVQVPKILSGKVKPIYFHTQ
Vitamin D3 receptor (Homo sapiens), sequence (P11473 whole entry, looked up): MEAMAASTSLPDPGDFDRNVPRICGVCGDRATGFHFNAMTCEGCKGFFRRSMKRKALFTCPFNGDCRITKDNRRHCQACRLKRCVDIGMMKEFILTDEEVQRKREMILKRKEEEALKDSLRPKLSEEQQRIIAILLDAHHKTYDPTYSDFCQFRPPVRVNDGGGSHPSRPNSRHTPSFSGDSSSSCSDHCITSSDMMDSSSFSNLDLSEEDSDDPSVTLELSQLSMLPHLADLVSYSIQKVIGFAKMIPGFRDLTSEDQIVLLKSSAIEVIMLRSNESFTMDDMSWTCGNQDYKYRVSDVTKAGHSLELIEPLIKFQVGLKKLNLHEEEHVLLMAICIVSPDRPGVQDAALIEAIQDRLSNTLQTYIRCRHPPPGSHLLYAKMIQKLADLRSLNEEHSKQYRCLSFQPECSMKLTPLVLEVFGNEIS
Peroxisome proliferator-activated receptor delta (Homo sapiens), sequence (Q03181 whole entry, looked up): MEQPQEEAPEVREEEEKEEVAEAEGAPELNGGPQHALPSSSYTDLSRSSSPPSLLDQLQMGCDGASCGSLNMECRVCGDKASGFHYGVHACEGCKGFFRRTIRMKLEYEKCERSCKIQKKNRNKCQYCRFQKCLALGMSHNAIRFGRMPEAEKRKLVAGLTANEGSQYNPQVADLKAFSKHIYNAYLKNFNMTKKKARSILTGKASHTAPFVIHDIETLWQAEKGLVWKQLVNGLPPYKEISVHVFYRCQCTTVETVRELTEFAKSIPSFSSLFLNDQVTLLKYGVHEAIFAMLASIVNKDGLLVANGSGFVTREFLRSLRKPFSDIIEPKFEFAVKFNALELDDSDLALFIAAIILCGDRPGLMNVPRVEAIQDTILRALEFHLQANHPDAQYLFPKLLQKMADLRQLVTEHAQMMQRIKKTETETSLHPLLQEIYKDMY
Peroxisome proliferator-activated receptor alpha (Homo sapiens), sequence (Q07869 whole entry, looked up): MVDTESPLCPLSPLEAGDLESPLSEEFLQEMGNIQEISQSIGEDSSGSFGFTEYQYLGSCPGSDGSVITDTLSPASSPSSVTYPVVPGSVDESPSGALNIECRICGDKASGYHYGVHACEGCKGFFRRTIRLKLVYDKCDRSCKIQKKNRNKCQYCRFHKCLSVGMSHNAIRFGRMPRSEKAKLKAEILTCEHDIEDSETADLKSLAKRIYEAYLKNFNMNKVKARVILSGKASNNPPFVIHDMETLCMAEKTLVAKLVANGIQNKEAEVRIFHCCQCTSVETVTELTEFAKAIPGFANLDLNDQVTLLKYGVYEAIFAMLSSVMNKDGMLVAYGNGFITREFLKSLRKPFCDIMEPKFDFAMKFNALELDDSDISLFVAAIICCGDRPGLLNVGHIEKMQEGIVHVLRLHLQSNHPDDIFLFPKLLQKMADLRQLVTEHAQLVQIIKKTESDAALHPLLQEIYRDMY
Phospholipid hydroperoxide glutathione peroxidase GPX4 (Homo sapiens), sequence (P36969 whole entry, looked up): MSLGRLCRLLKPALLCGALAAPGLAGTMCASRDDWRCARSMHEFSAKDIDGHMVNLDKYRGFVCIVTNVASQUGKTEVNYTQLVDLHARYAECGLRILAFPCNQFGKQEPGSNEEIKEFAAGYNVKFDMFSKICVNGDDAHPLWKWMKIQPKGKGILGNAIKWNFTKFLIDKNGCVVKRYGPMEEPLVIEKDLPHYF
Thyroid hormone receptor beta (Homo sapiens), sequence (P10828 whole entry, looked up): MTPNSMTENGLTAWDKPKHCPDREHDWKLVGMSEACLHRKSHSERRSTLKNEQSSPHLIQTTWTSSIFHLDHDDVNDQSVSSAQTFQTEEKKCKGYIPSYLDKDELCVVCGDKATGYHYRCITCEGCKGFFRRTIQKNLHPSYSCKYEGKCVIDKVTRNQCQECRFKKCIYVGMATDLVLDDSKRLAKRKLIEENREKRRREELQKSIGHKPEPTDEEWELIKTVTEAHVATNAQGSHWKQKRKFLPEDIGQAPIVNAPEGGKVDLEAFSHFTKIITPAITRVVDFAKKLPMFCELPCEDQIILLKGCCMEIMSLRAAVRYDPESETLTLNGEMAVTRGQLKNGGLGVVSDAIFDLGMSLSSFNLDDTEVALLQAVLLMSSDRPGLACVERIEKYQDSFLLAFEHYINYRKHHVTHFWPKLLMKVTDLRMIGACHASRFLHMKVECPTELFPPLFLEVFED
Glutathione peroxidase 1 (Homo sapiens), sequence (P07203 whole entry, looked up): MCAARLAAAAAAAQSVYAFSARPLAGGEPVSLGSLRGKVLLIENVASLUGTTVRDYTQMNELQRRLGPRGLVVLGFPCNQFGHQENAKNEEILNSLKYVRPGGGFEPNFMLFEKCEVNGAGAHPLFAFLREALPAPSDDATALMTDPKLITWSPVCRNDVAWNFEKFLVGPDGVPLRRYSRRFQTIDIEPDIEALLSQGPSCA
Retinoic acid receptor RXR-alpha (Homo sapiens), sequence (P19793 whole entry, looked up): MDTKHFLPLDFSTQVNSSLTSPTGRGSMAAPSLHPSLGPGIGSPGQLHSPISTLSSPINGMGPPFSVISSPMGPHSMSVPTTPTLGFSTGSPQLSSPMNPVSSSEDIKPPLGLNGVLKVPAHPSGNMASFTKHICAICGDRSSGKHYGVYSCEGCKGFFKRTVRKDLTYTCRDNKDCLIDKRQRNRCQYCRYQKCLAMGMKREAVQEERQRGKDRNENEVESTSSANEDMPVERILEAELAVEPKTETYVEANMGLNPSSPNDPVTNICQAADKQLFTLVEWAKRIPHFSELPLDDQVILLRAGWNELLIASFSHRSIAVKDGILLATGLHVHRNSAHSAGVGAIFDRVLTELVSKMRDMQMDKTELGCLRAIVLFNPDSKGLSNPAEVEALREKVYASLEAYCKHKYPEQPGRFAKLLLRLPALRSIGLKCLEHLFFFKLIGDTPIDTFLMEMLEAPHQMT

CCCCC[C@@H](O)CC[C@H]1[C@@H]2Cc3cccc(OCC(=O)O)c3C[C@@H]2C[C@@H]1O
inactive: Potency [1] | Potency [2] | Potency [3] | Potency [4]
-4.98%: activity change, negative = inhibition [5]

CC[C@H](C)C1NC(=O)[C@H](Cc2ccc(O)cc2)NC(=O)[C@@H](N)CSSC[C@@H](C(=O)N2CCC[C@H]2C(=O)N[C@@H](CC(C)C)C(=O)NCC(N)=O)NC(=O)[C@H](CC(N)=O)NC(=O)[C@H](CCC(N)=O)NC1=O (stereo not given in full)
-27.2%: activity change, negative = inhibition [5]
inactive: Potency [1] | Potency [2] | Potency [3] | Potency [4]

CCCCCCCCCCCCNCCNCCNCC(=O)O
-24.3% [at 27.1 µM]: activity change, negative = inhibition [5]
inactive: Potency [1] | Potency [2] | Potency [3] | Potency [4] | Potency [6] | Potency [7]

CC(COc1ccc(Oc2ccccc2)cc1)Oc1ccccn1 (stereo not given)
inactive: activation [8] -2.33% | outcome [10] | activation [11] 0.631% and 1.01% | Potency [13] | outcome [14] | Potency [15] | outcome [16] | outcome [17] | max response [19] -8.09% and -10.1% | activity change % (negative = inhibition) [20] 4.1% and -8.02% | activation [22] -3.04% and -2.31% | activation [23] -1.12% and 0.467% | activation [24] 13% | max response [25] -1.27% and -0.944% | max response [26] 2.4% and -4.17% | max response [27] -1.69% and -16.3% | Potency [28] | Potency [1] | Potency [2] | Potency [3] | Potency [4] | Potency [6] | Potency [7]
11.7% and -13.8%: max response [12]
-5.43%: activity change, negative = inhibition [5]
inactive and 39.8 µM (active): Potency [9]
-19.9% and -8.14%: max response [18]
active: Potency [21] 48.6 µM and 27.3 µM
